From PubChem BioAssay
Activity calls are given as the source filed them. No stated cut-off is given here; in the data, active means inhibition above about 30%; inactive means the rest.

experiment: growth suppression of yeast trafficking mutant, preliminary HTS, modulators of trafficking downstream of Golgi apparatus project, 1536-format plate, OD 615 nm (AID 637); details: yeast transport mutant growth, absorbance 615 nm, 18 h; active compounds read high

inhibition, inactive:
CC1(C)Cc2cccc(OCC(=O)O)c2O1 -3.97%
CCn1cc(C(=O)O)c(=O)c2cc(F)c(N3CCN(C(=O)Nc4ccccc4)CC3)cc21 0%
[O-][n+]1c2ccc3nonc3c2nn1-c1ccccc1Cl -6.45%
Cc1oc(-c2ccccc2Cl)nc1CSCC(=O)N1CCCC1 6.61%
CC(NC(=O)Cc1cccs1)c1ccc2c(c1)OCO2 (stereo not given) -0.66%
O=C(NCc1ccco1)c1csc(Nc2ccccc2Cl)n1 -5.25%
O=C(Nc1ccc2c(c1)OCO2)C1CCCN1C(=O)Nc1ccccc1F (stereo not given) -3.97%
COCCNC(=O)CC(NS(=O)(=O)c1ccc(NC(C)=O)cc1)C(C)C (stereo not given) 5%
Cc1ccc(S(=O)(=O)NCCN2CCOCC2)cc1C -1.11%
Cc1n[nH]c(C)c1S(=O)(=O)N1CCN(c2ccccn2)CC1 -4.29%
COCCNC(=O)CN(C)S(=O)(=O)c1ccc2c(c1)OCCO2 -2.26%
Cc1cc(C(F)F)n2nc(C(=O)Nc3ccc(S(=O)(=O)N4CCCCCC4)cc3)nc2n1 22.9%
O=C(O)C1C2C=CC(O2)C1C(=O)NCc1ccc(Cl)cc1 (stereo not given) 2.58%
Cc1ccc(NC2c3ncccc3C(=O)N2C2CCCCC2)cc1C (stereo not given) 11.5%
C=CCOc1ccc(C2C(C(=O)c3ccco3)=C(O)C(=O)N2Cc2cccnc2)cc1 (stereo not given) 8.69%
COCCNC(=O)C(c1ccncc1)N(C(=O)Cn1nnc2ccccc21)c1ccc(OC)cc1 (stereo not given) 8.03%
CCOc1ccc(NC(=O)CSc2nnc(Cc3cccn3C)n2-c2ccc(OC)cc2)cc1 -8.03%
CCOC(=O)N1CCC(O)(c2cc(C)c(C)cc2C)CC1 -5%
Clc1cccc(Nc2c3c(nc4ncnn24)CCC3)c1 9.84%
O=c1cc(-c2ccc(Cl)cc2)[nH][nH]1 1%
Cc1nc(N)c(C#N)c(-c2cccnc2)c1C -2.86%
CCOC(=O)c1c(NC(=O)OC)sc(C(=O)N(C)C)c1C -4%
O=C(NCCO)c1scc2c1OCCO2 -1.8%
c1ccc2c(c1)Cn1c-2nc2ccccc21 1%
CCOC(=O)C1=C(C)Nc2ncnn2C1c1ccccc1F (stereo not given) -1.29%
Cc1nc2ccc(NC(=O)N3CCOCC3)cc2s1 -1.27%
Nc1nnnn1/N=C/c1ccccc1OCc1ccccc1 2.42%
COc1cccc(-c2noc(-c3cccs3)n2)c1 -4.29%
CC1CCN(S(=O)(=O)c2ccc(S(=O)(=O)NCC(=O)C(C)(C)C)cc2)CC1 -8.23%
OCCN1CCN(CC(O)COc2ccc3ccccc3c2)CC1 (stereo not given) 5.25%
O=C(NCc1cccnc1)c1ccccc1Br -2.42%
C=CCNC(=O)c1cccc(Br)c1 5.08%
CC(c1nnc(SCC(=O)Nc2sccc2C#N)n1-c1ccc(Cl)cc1)N(C)C (stereo not given) 0.79%
O=C(c1cc(S(=O)(=O)N2CCOCC2)ccc1F)N1CCCc2ccccc21 -2.83%
CC(C)Oc1ccc(N2CC(C(=O)Nc3ccccc3F)CC2=O)cc1 (stereo not given) -10.3%
COCCn1c(C23CC4CC(CC(C4)C2)C3)n[nH]c1=S 1.33%
COc1cccc(C2=Nn3c(nnc3-c3ccccc3O)SC2)c1 -2.83%
COc1cc(OC)c(OC)cc1CN(C)CCc1ccccn1 7%
CC(=O)c1c(C)nn(CC(O)COc2ccc3c(c2)CCC3)c1C (stereo not given) -6.03%
Cc1cccn2cc(-c3ccccc3)nc12 2.55%
